Assay results reported in PubChem BioAssay.

Test: inhibition of PAO1 biofilm formation – strain PAO1, LB-PBS medium, absorbance 600 nm, primary screen (AID 1176); also: test concentration not given here
Conditions: P. aeruginosa PAO1 growth/biofilm, A600, 12 h; higher = more signal; call rule not given here

z-score, inactive:
C=CC[C@@H]1C=C[C@H](ON=CC[C@@H]2C=C[C@H](OC(C)=O)[C@@H](COC(C)=O)O2)[C@@H](CO)O1 -0.242, C=CC[C@@H]1C=C[C@H](ON=C(C)CCN2CCCc3nc(C)c(C)cc32)[C@@H](CO)O1 0.936, CC(=O)OC[C@H]1O[C@H](CC=NO[C@H](C)c2cn([C@@H]3COC[C@H]3O)nn2)C=C[C@@H]1OC(C)=O 0.441, CC(=O)OC[C@H]1O[C@H](CCON=C(C)CCN2CCCc3nc(C)c(C)cc32)C=C[C@@H]1OC(C)=O 0.511, CO[C@H]1COC(=O)[C@H](CCSC)NC(=O)CC=C[C@@H](C)[C@H](OC)COC(=O)[C@@H](OCc2ccccc2)C=C[C@@H]1C -1.38, CN1CCc2nc(-c3ccccc3)c(-c3ccccc3)cc2C1 -0.364, CON=C(C)CCN1CCc2nc(-c3ccccc3)c(-c3ccccc3)cc2C1 0.958, CCN1C(=O)[C@H]2[C@@H]3C(=CC[C@H]2C1=O)C(=O)[C@H]1O[C@H]1[C@H]3O -0.978, CC(C)C(=O)N[C@H]1CCCN1C(=O)C=Cc1ccccc1 0.897, CCOC(=O)[C@H](CC(C)C)NC(=O)CCC1CC(OC(=O)NCc2ccc3c(c2)OCO3)CC2(CCCC(COC(=O)NCCC(C)C)O2)O1 (stereo partly specified) 0.462, COC(=O)CC=C[C@@H](C)[C@@H](C=NOC[C@@H](O)COCc1ccco1)NS(=O)(=O)c1ccc(C)cc1 -0.312
